# Measured values taken from the supplement of paper PMC9177965.
# Columns and labels:
# [1] = tested on: HT29 RNF43 G659fs (RNF43 659mut, CRISPR-edited); assay: cell viability activity relative to DMSO (negative = inhibition); higher = more viable cells (less growth inhibition); conditions: 5 µM; 96 h
# Procedure: (§1)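 Broad Repurposing Library primary screen at a single dose of 5 uM. HT29 sg-Ctrl and HT29 RNF43 G659fs CRISPR-edited isogenic cells were seeded at 2500 cells/well in 384-well plates in duplicate and treated for 96 h. Viability was read by CellTiter-Glo and reported as % activity relative to DMSO, with MG132 as the positive control (negative = growth inhibition).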
# [2] = tested on: HT29 sg-Ctrl (RNF43 wildtype); assay: as above; conditions: 5 µM; 96 h
# Procedure: as §1
structure (smiles),measurement,setting,value
C/C(=N\NC(=S)N1CCC1)c1ccccn1,cell viability activity,[1],-82.2%
same,cell viability activity,[2],-88.9%
CCCS(=O)(=O)Nc1ccc(F)c(C(=O)c2c[nH]c3ncc(-c4ccc(Cl)cc4)cc23)c1F,cell viability activity,[1],-35.4%
same,cell viability activity,[2],-47.2%
COc1cc2ncnc(Nc3ccc(F)c(Cl)c3)c2cc1NC(=O)/C=C/CN1CCCCC1,cell viability activity,[1],-93.1%
same,cell viability activity,[2],-77.9%
CCNC(=O)C#Cc1ccc2c(C(=Nc3ccc(CN(C)C)cc3)c3ccccc3)c(O)[nH]c2c1,cell viability activity,[1],-98.3%
same,cell viability activity,[2],-96.8%
Cc1cnc(Nc2ccc(OCCN3CCCC3)cc2)nc1Nc1cccc(S(=O)(=O)NC(C)(C)C)c1,cell viability activity,[1],-95%
same,cell viability activity,[2],-92.4%
Cc1nc(Nc2ncc(C(=O)Nc3c(C)cccc3Cl)s2)cc(N2CCN(CCO)CC2)n1,cell viability activity,[1],-65.9%
same,cell viability activity,[2],-60.3%
Clc1cc(Cl)c(OCC#CI)cc1Cl,cell viability activity,[1],-35.5%
same,cell viability activity,[2],-23.2%
Cc1cc(N2CCOCC2)cc2[nH]c(-c3c(NC[C@@H](O)c4cccc(Cl)c4)cc[nH]c3=O)nc12,cell viability activity,[1],-55%
same,cell viability activity,[2],-50.5%
NS(=O)(=O)C#Cc1ccccc1,cell viability activity,[1],-68.8%
same,cell viability activity,[2],-72.2%
Cc1cc(Nc2cc(N3CCN(C)CC3)nc(Sc3ccc(NC(=O)C4CC4)cc3)n2)n[nH]1,cell viability activity,[1],-22.2%
same,cell viability activity,[2],-38.2%
CCc1c2c(nc3ccc(O)cc13)-c1cc3c(c(=O)n1C2)COC(=O)[C@]3(O)CC,cell viability activity,[1],-84%
same,cell viability activity,[2],-63.3%
Cc1cc(NC(=O)NCCN2CCC(O)(Cc3ccccc3)CC2)c2ccccc2n1,cell viability activity,[1],-36.2%
same,cell viability activity,[2],-24.3%
CC(C)[C@H](C(=O)Nc1ccc(C(=O)NO)cc1)c1ccccc1,cell viability activity,[1],-95%
same,cell viability activity,[2],-89.9%
Cc1cc(OCc2nc(-c3ccccc3Cl)cs2)ccc1OCC(=O)O,cell viability activity,[1],-41.6%
same,cell viability activity,[2],-31.1%
